# Columns and labels:
# Assay type in all cases: functional
# [1] = molecular target: Solute carrier family 2, facilitated glucose transporter member 1 (Homo sapiens) (UniProt P11166); assay: ST_JUDE_LEISH: Cytotoxicity at 2uM final concentration against transgenic Leishmania Mexicana promastigotes LmGLUT1 that are glucose transport deficient and complemented with the human glucose transporter GLUT1. Activity is measured by DNA content using SYBR green in vitro
# [2] = molecular target: Hexose transporter 1 (Plasmodium falciparum) (UniProt O97467); assay: ST_JUDE_LEISH: Cytotoxicity at 2uM final concentration against transgenic Leishmania Mexicana promastigotes LmPfHT that are glucose transport deficient and complemented with the Plasmodium falciparum hexose transporter. Activity is measured by DNA content using SYBR green in vitro
# [3] = molecular target: Glucose transporter (Leishmania mexicana) (UniProt O61059); assay: ST_JUDE_LEISH: Cytotoxicity at 2uM final concentration against transgenic Leishmania Mexicana promastigotes LmGT2 that are glucose transport deficient and complemented with the L. Mexicana glucose transporter 2. Activity is measured by DNA content using SYBR green in vitro
# Chain of Solute carrier family 2, facilitated glucose transporter member 1 (Homo sapiens) (P11166 whole entry): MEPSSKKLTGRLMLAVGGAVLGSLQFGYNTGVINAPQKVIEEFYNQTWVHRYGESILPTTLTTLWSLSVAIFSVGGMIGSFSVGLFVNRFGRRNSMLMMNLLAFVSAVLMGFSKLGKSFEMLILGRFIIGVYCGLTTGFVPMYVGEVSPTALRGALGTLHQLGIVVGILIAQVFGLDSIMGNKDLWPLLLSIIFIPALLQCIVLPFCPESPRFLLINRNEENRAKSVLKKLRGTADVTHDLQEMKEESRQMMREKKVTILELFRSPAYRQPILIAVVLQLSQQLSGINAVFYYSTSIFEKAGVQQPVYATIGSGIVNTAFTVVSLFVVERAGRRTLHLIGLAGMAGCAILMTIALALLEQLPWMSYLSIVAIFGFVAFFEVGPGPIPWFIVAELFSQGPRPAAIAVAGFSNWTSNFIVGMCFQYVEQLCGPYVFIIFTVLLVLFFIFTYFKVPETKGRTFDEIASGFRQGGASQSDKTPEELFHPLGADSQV
SMILES,inhibition [1] [%],inhibition [2] [%],inhibition [3] [%]
CC(C)C[C@H](NC(=O)[C@H](Cc1ccccc1)NC(=O)CCN1C(=O)COc2ccc(C(=O)O)cc21)C(=O)NC(CC1CCCCC1)C(O)CC(=O)NCCCn1ccnc1 (stereo not given in full),9.79,6.73,9.78
O=C(NCc1ccc(F)cc1)c1cnc(N2CCN(c3ccncc3)CC2)c(Cl)c1,22.7,11.6,5.45
c1ccc2c(c1)CN(Cc1cc3ccccc3[nH]1)CC1(CCN(Cc3c[nH]c4cnccc34)CC1)O2,1.1,-0.02,-0.44
O=S(=O)(NCCN1CCCC1)c1ccc(-c2ccc(CNCc3ccccc3)cc2)cc1,2.85,1.2,-0.93
CN1CCCC(CN2CCN(Cc3cccc(-c4ccc(-c5nc6ccccc6[nH]5)cc4)c3)CC2)C1 (stereo not given),7.48,9.12,6.63
COc1ccc2ncc(F)c(CCN3CCC(NCc4cc(Br)c5c(c4)OCCO5)CC3)c2n1,18.9,31.4,14.3
Cc1cc(N[C@@H](Cc2ccccc2)C(=O)NCc2cccs2)nc(NCCOc2ccccc2)n1,8.74,10.4,5.27
CCOC(=O)N1NC(=O)N(c2ccccc2)C1(c1ccccc1)c1ccccc1,2.45,1.19,2.17
CN(C)c1ccc(C=Cc2ccc3ccccc3n2)c(Cl)c1,91.5,83.8,85.2
CCN1CCC(N(Cc2ccc(-c3ccc(C(F)(F)F)cc3)cc2)C(=O)Cn2c(CCc3cccc(F)c3F)cc(=O)c3c2CCCC3)CC1,0.35,0.64,0.87
O=C(Nc1cccc(CN2CCCN(Cc3ccc(O)cc3)CC2)c1)c1ccc(Br)cc1,0.51,0.85,3.89
COc1ccc2nccc(N3CCC(SCCNCc4ccc5c(n4)NC(=O)CS5)C3)c2n1 (stereo not given),-1.38,-0.72,0.51
Cc1ccc(CN2CCN(Cc3cccc(NC(=O)c4cccs4)c3)CC2)cc1C,2.28,2.39,1.91
Cc1ccccc1C1CCN(C2CCC(NC(=O)c3ccc(-c4cccs4)s3)CC2)CC1 (stereo not given),2.14,1.24,1.93
COc1cc2nc(NC3CCN(Cc4ccccc4)CC3)nc(N)c2cc1OC,3.62,2.22,13
CCn1c(-c2nonc2N)nc2c(C#CC(C)(C)O)ncc(OCCNCCc3ccc(OC)cc3)c21,5.15,9.69,2.23
O=C(Nc1cccc(Cl)c1)c1cc2ccccc2cc1O,2.74,3.05,2.04
CN1CCN(CCCNc2ncc3c(-c4ccc(NC(=O)Nc5cc(C(F)(F)F)ccc5F)c(F)c4)nn(C)c3n2)CC1,-0.98,-3.33,7.86
Cc1cc(C=C(P(=O)(OC(C)C)OC(C)C)P(=O)(OC(C)C)OC(C)C)c2ccccc2c1O,6.71,7.2,1.63
CCN(CCCN1CCCCC1)c1cc(C)nc(Nc2cc(Cl)ccc2C)n1,1.18,1.77,1.67
COc1ccc(CNCc2cccc(-c3cccc(-c4nc5cc(C(F)(F)F)ccc5[nH]4)c3)c2)cc1,5.4,4.65,3.48
CC(=O)Nc1ccc(CN2CCC(NC(=O)c3ccc(-c4cccc(F)c4)s3)CC2)cc1,1.73,0.06,0.34
Cc1c(CCNC(=O)CCCN2CC(C)CC(C)C2)c2ccccc2n1C (stereo not given),1.14,3.38,3.01
O=C(Nc1ccsc1C(=O)NC1CCCCC1)c1ccc(F)cc1,0.07,-1.32,-0.45

SMILES,inhibition [1] [%],inhibition [2] [%],inhibition [3] [%]
CO/C(=C\C=C\c1cc2cc(Cl)c(Cl)cc2[nH]1)C(=O)NCCCNCCN(C)c1ccccc1,4.77,2.76,1.74
COc1c(OC)c(OC)c2ccccc2c1CNCCCCCCNCc1c(OC)c(OC)c(OC)c2ccccc12,7.56,7.58,0.02
O=C(Nc1ccc2ccccc2c1)c1ccc(CN2CCC(Cc3ccccc3)CC2)cc1,-2.67,-3.63,7.65
CCNC(=O)Nc1ccc(N(C)c2ccnc(Nc3ccc(CS(C)(=O)=O)cc3)n2)cc1,13.5,12.2,9.58
CC(C)(C)c1ccc(NC(=O)c2ccc(CN3CCCN(Cc4ccsc4)CC3)cc2)cc1,9.06,10.4,11.9
O=C(NCC1CCN(Cc2ccc3c(c2)OCCO3)C1)c1cc(-c2ccccc2F)cs1 (stereo not given),4.88,4.71,7.55
CCN1CCN(c2cc(C)c3cc(NC(=O)c4cc(OC)cc(OC)c4)ccc3n2)CC1,-0.26,1.03,2.19
Cc1ccc2c(O)c([N+](=O)[O-])c(O)nc2c1,-1.72,1.03,1.6
O=C(NC1CCN(CCC[C@]2(c3ccc(Cl)c(Cl)c3)CCCN(C(=O)c3ccccc3)C2)CC1)c1ccc(Cl)cc1,-0.59,-1.27,-2.33
CC(C)Nc1cc(C(=O)N[C@@H](Cc2ccccc2)[C@H](O)CNC(C)(C)c2cccc(C(F)(F)F)c2)cc(N2CCCCS2(=O)=O)c1,1.42,2.46,0.9
Cn1nccc1C(=O)NCCNCc1cccc(-c2csc(-c3nc4ccccc4[nH]3)c2)c1,9.15,8.22,7.22
Cc1cccc2nc(-c3cccc(-c4cccc(CNC(C)C)c4)c3)[nH]c12,-0.63,0.85,0.35
Cc1[nH]c(C)c(-c2ccc(OCc3ccc(OC(F)(F)F)cc3)nc2)c(=O)c1Cl,13.3,15.2,11.2
CCCc1cc(Cc2cnc(N)nc2N)cc(CCC)c1OCCCCC(=O)OCC,6.48,2.3,1.54
CCC(O)(C#Cc1c(C)nc(N)nc1N)CC,2.19,2.72,-0.68
CC(C)N1CCN(c2ccc(OCCCN3CCN(c4cccc(Cl)c4Cl)CC3)c(C(F)(F)F)c2)CC1,2.24,1.13,-0.82
Cn1c(NCc2cc(F)cc3c2OCOC3)nc2cc(Nc3ccnc(Nc4cccc(CS(C)(=O)=O)c4)n3)ccc21,-1.66,1.11,1.18
Fc1ccc2[nH]ccc(=NN=CC=Cc3ccccc3)c2c1,1.52,3,-2.56
N#Cc1ccc(-c2ccc(C(=O)NCCCCN3CCC(c4nc5ccccc5[nH]4)CC3)cc2)cc1,2.16,2.21,2.69
O=C(Cc1cccc(Cl)c1)Nc1cccc(-c2c[nH]c3nc(Nc4ccccc4)ncc23)c1,3.42,-0.54,0.7
CS(=O)(=O)c1cc2c(Nc3ccc(N4CCOCC4)cc3)c(C(N)=O)cnc2cc1Br,4.41,1.07,3.69
COc1ccc2c(NN=Cc3ccccc3)ccnc2c1,1.36,-2.08,-1.04
CCn1c(C2CCN(CCC3CCN(C(=O)/C=C/c4ccc(Cl)c(Cl)c4)CC3)CC2)nc2ccccc21,3.31,1.31,0.66
CCN(CC)C(=O)C1CCCN(C(=O)Nc2cc(C(F)(F)F)cc(C(F)(F)F)c2)C1 (stereo not given),0.66,0.55,-2.05

SMILES,inhibition [1] [%],inhibition [2] [%],inhibition [3] [%]
CS(=O)(=O)c1ccc(-c2cc(C(F)(F)F)nc(N[C@@H]3CCCC[C@H]3OCc3ccccc3)n2)cc1,1.33,1.84,1.66
CC(C)(C)c1ccc(CN2CCC(NC(=O)c3ccc(-c4cccc(C(F)(F)F)c4)s3)CC2)cc1,1.56,-0.78,-5.64
COc1cccc(C23NC(=Nc4nc5ccccc5[nH]4)NC2(c2cccc(OC)c2)NC(=Nc2nc4ccccc4[nH]2)N3)c1 (stereo not given),6.07,4.74,3.29
CCN(CCNS(C)(=O)=O)c1ccc(N)c(C)c1,1.65,1.06,1.72
CS(=O)(=O)Nc1ccc2[nH]cc(C3CCN(CC4CCC(NC(=O)/C=C/c5ccc(Cl)c(Cl)c5)CC4)CC3)c2n1 (stereo not given),3.3,1.84,0.21
Cc1ccc(NC(=O)c2c(C)noc2-c2snnc2C)cc1,3.24,4.05,3.02
O=S(=O)(Nc1ccc(CCN2CCC(N3CCCCC3)CC2)cc1)c1ccc2ccccc2c1,4.91,11.2,4.79
COc1ccc2ncc(C#N)c(CCN3CCC(NCc4ccc5c(c4)NC(=O)CO5)CC3)c2c1,12.7,9.55,8.73
COc1ccc(NC(=O)[C@H](C)Nc2cc(C)nc(NCC3CCCCC3)n2)cc1,5.31,3.39,3
COc1ccccc1C(=O)Nc1ccc(Nc2nc(C)cc(N(C)C)n2)cc1,7.13,18.3,5.83
CN(C)c1ccc(CN2CCC(NC(=O)c3ccc(-c4cccc(F)c4)s3)CC2)cc1,4.53,5.36,1.82
Cc1cccc2nc(-c3cccc(-c4cccc(CNCc5cnn(-c6ccccc6)n5)c4)c3)[nH]c12,0.8,1.43,2.51
C=CCOc1ccc(CNC2CCN(Cc3ccccc3)CC2)cc1Br,2.99,4.16,0.3
CCN(CC)CCNC(=O)c1ccc(NC(=O)c2cc3c(C)nn(-c4ccc(Cl)cc4)c3s2)cc1,2.43,2.37,1.83
COc1cc(C(F)(F)F)c2cc(CNCCCNc3nc4ccccc4[nH]3)[nH]c2c1,1.29,2.11,2.95
CC(=O)Nc1ccc2[nH]cc(C3CCN(CCC4CCN(C(=O)/C=C/c5ccc(Cl)c(Cl)c5)CC4)CC3)c2n1,0.57,0.67,-1.33
COc1ccc(CCN(C)CCCOc2ccc(NC(=O)c3cccc4c(=O)c5ccccc5[nH]c34)cc2)cc1OC,5.62,2.58,1.73
CCOc1ccc(S(=O)(=O)N(C)c2ccc(OCC(=O)Nc3nccs3)cc2)cc1,5.83,0.61,1.43
O=C(Nc1ccc2c(c1)CCN2C1CCN(Cc2ccc(F)cc2Cl)C1)c1ccco1 (stereo not given),1.66,0.61,2.25
N#Cc1c(N2CCCCCC2)nc(N)c2c(N)nc3c(c12)CC(=O)N3c1ccc(F)cc1,2.61,1.65,2.89
CN(C)CCCNc1ncnc2c1[nH]c1ccc(F)cc12,7.06,7.08,7.71
O=C(Nc1ccc(OC2CCN(Cc3ccc(F)cc3)CC2)c(Cl)c1)c1ccccc1,-3.58,0.82,6.06

# — ChEMBL document CHEMBL3433997, “St. Jude Leishmania screening dataset” (2016)
